ERG Ets-DNA blk: qHTS for Small Molecule Inhibitors of the ERG Ets/DNA interaction. Potency, µM (doses to about 76.9 µM), for inactives: top-dose FP activity, negative = inhibition, most hits filed as inhibitors. fluorescence polarization, His-ERG Ets domain / labelled DNA. Transcriptional regulator ERG (Homo sapiens), P11308. AID 624246, 2012. actives 0.028% (n = 370,000); active = well fitted inhibition curve with a large enough effect in the polarisation, with a control signal flat; inconclusive = small, poorly fitted or top-dose-only effect, or effect the other way, or a change in a side signal; inactive = no such curve, though single readings can be large or run the other way; the % refers to the polarisation;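 note: polarization taken with two DNA probes labelled with fluorescein and Texas red; potency is the fitted concentration of half-maximal effect; % of control where 0% means no effect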
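His-tagged ERG Ets domain (1 uM in the protein solution; 300mM KCl, 50mM Tris-HCl, 1mM EDTA, 1mM DTT, pH 7.5) received compound, then a probe mix of 5 nM fluorescein-DNA and 100nM Texas-615-DNA. Fluorescence polarization was read for both dyes.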
Giardia killer: Small Molecules that selectively kill Giardia lamblia: qHTS | Giardia lamblia trophozoite viability | activity change, % at 7.66 µM, hits read low | actives 0.15% (n = 340,000) | AID 540267, 2011; in the data active = activity change below about -80%; inconclusive = between about -30% and that limit;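 note: parasites exposed to compound for two days anaerobically before the ATP read; % is set by controls: 0 for no effect and ±100 for the full control effect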
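Killing of trophozoites was scored by loss of ATP luminescence after a 48 hrs anaerobic exposure to compounds at 37 deg C, using 100 cells per well.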
miR-21 reporter: qHTS Assay for Modulators of miRNAs and/orActivators of miR-21; HeLa miR-21 FLuc reporter, luciferase, 48 h; Potency, µM (titrated, usually from 38.3 µM), for the others: at the highest dose activity change, positive = activation, most hits filed as activators; 340,000 tested, under 10 active; AID 2288, 2010;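 note: % of control where 0% means no effect; miR-21 action dims this reporter so a rising signal means less miR-21 action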
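HeLa cells endogenously expressing miR-21, stably carrying CMV-driven firefly luciferase with a downstream miR-21 binding site, 2000 cells/well. Titrations up to approximately 40 uM, 48 hours; luciferase luminescence read.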
PINK1 expr mod: A Quantitative High throughput Screen to Identify Chemical Modulators of PINK1 Expression | PINK1 immunofluorescence, high-content cytometry, 24 h | Potency, µM (series often up to 76.6 µM), inactives show top-dose activation (PINK1 increase), actives largely listed as activators | actives 0.2% (n = 410,000) | AID 624263, 2012; active = well fitted activation curve with a large enough effect; inconclusive = small, poorly fitted or top-dose-only effect; cell line not stated here; note: potency is the fitted concentration of half-maximal effect; % of control where 0% means no effect; nearly all actives have a fitted effect of over 65% in size
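Measures PINK1 amount and localization on or inside mitochondria by immunofluorescence. Stable cells get compounds at 5 concentrations for 24 hours before fixation and staining; CCCP controls included.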
ALOX12 inh: Primary qHTS assay for inhibitors of human arachidonate 12S-lipoxygenase (ALOX12): Round 2. Polyunsaturated fatty acid lipoxygenase ALOX12 (Homo sapiens), P18054. purified 12hLO, xylenol orange hydroperoxide absorbance. Potency, µM (top dose mostly 108 µM), for inactives: at the highest dose activity change, negative = inhibition, most hits filed as inhibitors. actives 1.1% (n = 580,000). AID 1671190, 2021; note: potency is the fitted concentration of half-maximal effect; % is set by controls: 0 for no effect and ±100 for the full control effect
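Purified human 12hLO at 150 nM in 25 mM Hepes, 0.01% Triton X-100, pH 7.0, preincubated 15 min at room temperature with compound. Reaction started with 40 uM arachidonic acid, 30 min at room temperature. Hydroperoxide measured by Fe-xylenol orange, 573/405 nm absorbance ratio.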
PTHR1 agonist: qHTS for PTHR1 Agonists: Primary Screen; Parathyroid hormone/parathyroid hormone-related peptide receptor (Homo sapiens), Q03431; HEK293 GP2 PTHR1 cells, GloSensor cAMP luminescence, 1 h; Potency, µM (top dose mostly 115 µM), without a hit: at the top dose activation, most hits filed as activators; actives 0.075% (n = 410,000); note: potency is the fitted concentration of half-maximal effect; nearly all actives have a fitted effect of over 55% in size
Target sequence (Q03431 whole entry, looked up): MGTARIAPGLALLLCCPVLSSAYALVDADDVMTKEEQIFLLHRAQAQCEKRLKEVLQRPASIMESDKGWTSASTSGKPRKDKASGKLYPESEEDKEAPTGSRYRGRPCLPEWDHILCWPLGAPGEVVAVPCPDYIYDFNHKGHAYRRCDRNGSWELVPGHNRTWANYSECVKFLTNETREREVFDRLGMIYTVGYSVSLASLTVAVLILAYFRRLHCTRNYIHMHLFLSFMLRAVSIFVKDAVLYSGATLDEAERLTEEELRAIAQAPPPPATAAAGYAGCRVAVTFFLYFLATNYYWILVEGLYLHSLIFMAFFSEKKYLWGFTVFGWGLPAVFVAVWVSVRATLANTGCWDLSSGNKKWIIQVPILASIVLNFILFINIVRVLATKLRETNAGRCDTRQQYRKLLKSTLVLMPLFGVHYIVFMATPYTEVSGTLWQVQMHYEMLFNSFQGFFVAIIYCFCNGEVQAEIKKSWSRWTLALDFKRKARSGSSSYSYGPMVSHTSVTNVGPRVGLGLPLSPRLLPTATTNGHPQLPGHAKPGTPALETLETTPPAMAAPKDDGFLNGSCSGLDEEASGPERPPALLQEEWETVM
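HEK-293-derived GP2 cells expressing PTHR1 and a GloSensor cAMP reporter, 3,000/well, plated overnight, given luciferin plus IBMX (each 0.5 mM as added) for 1 h at 37 °C, then compound for 1 h at 37 °C. Luminescence was read after 15 min at room temperature.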
Numbers without * were called inactive; i = inactive; u = inconclusive; x = no result given; [ ] = dose if it differs, or a comment. Shown are actives, neighbours in structure and some others; about 1.3% of the full set was active somewhere. Unless noted, calls come from the whole dose curve; as a rule, active = well fitted curve in the direction sought with a large enough effect; inconclusive = small, poorly fitted or top-dose-only effect, or another doubt; inactive = no such curve, though single readings can be large; an effect the other way counts as inactive or inconclusive.

SMILES	ERG Ets-DNA blk	Giardia killer	miR-21 reporter	PINK1 expr mod	ALOX12 inh	PTHR1 agonist
COC(=O)[C@@H]1Cc2c([nH]c3ccccc23)[C@H]2C[C@@H](NCCCn3ccnc3)C[C@@H](c3ccc(Cl)c(F)c3)N21	x	x	x	x	102%	x
C/C(=N\NC(N)=S)C1(C)CCCCC1	-3%	-1	26%	-2%	u	i
CC1=CC(C)C(COC(=O)C[N+]2(C)CCOCC2)C(C)C1 (stereo not given)	x	x	x	x	20µM*	x
COc1ccc(NC(=O)C(c2ccnc3ccccc23)n2c(=O)c(-c3ccco3)nc3ccccc32)cc1 (stereo not given)	x	x	x	x	-7%	i
CN(C)c1ccc(/C=C/c2sc3ccccc3[n+]2Cc2ccccc2)cc1	x	x	x	40µM*	x	x
CSCC[C@@H]1NC(=O)c2cc(NC(=O)Cn3ccc4ccccc43)ccc2NC1=O	x	x	x	x	35µM*	x
CC(C)(CNC(=S)NCCc1ccccc1)CNC(=S)NCCc1ccccc1	-1%	0	26%	u	20µM*	-38%
CC1CC2=C(NC(=S)NC2c2ccc(F)cc2)/C(=C/c2ccc(F)cc2)C1 (stereo not given)	-10%	-7	5%	3%[38.3 µM]	25µM*	i
CSC1=N/C(=C\c2ccc(-c3ccc(Cl)cc3)o2)C(=O)S1	x	x	x	x	25µM*	x
Cc1cc(NC(=O)Cc2c(F)cccc2Cl)no1	10%	-11	1%	0%[38.3 µM]	2%	-50%[57.5 µM]
CSc1ccc(C2=CC(=O)C[C@H](c3ccc(F)cc3)C2)cc1	-2%	4	x	0%	-48%	i
S=C(NCc1cccs1)Nc1cccc2ccccc12	-6%	9	-15%	-1%	u	-12%
N#CCCN1CCN(c2cc(C(=O)O)c3cc(NC(=O)c4ccccc4)ccc3n2)CC1	x	x	x	x	6.3µM*	x
Cc1ccc([C@@H]2CC=C(C(=O)O)[C@H](c3ccc(C(C)(C)C)cc3)N2S(=O)(=O)c2ccc(C)cc2)cc1	-3%	-27	x	3%	-94%	-36%
CCn1c(CNC(=O)COc2ccc(C(C)C)cc2)nnc1SCC(=O)Nc1ccc(F)cc1	x	0	14%	-6%[38.3 µM]	2%	-36%
C[n+]1c(/C=C/c2ccc(N)cc2)sc2ccccc21	x	x	x	0%	x	x
CC1CCN(C(=S)NCCc2ccccc2)CC1	-5%	-4	-60%	-1%[38.3 µM]	4%	i
COC(=O)C1=C(C)N(Cc2ccccc2)C(=NCC(C)C)N[C@H]1c1ccc(Br)cc1	x	x	20%	x	x	x
NCC(=O)N1CCC(n2nccc2NC(=O)c2ccccc2)CC1	x	x	x	x	-1%	x
O=C(Nc1cccc(-c2nc3ncccc3o2)c1)c1sc2cc(Cl)ccc2c1Cl	-9%	4	-11%	10µM*	-1%	1%[57.5 µM]
Cc1oc(CC(C)C)cc1C(N)=O	11%	10	1%	3%	-24%	-9%
CCc1nc2ccc(C(=O)N3CCN(C(=O)c4ccco4)CC3)cn2c1N(CC)Cc1cccc(Br)c1	x	x	x	1%	4%	i
Oc1ccc(-c2csc(Nc3cccc4ccccc34)n2)cc1O	u	5	-22%	6%	13µM*	i
CC1CN(CCCCSc2ccc(Cl)cc2)CC(C)O1 (stereo not given)	2%	58	-3%	2%	1.8µM*	18%
CSc1nc(=O)n2cc(C)ccc2n1	28µM*	-1	-14%	0%	-2%	-16%
SMILES	ERG Ets-DNA blk	Giardia killer	miR-21 reporter	PINK1 expr mod	ALOX12 inh	PTHR1 agonist
O=C(O)c1cc(N2N=C(C(F)(F)F)/C(=C/C=C/c3ccco3)C2=O)ccc1Cl	21%	5	-1%	1%	5.6µM*	-70%
CN(C)CCCN(C(=O)c1cccc(C(F)(F)F)c1)c1nc2ccc(F)cc2s1	x	x	x	x	35µM*	x
COc1ccc(/C=C2\SC(=S)N(CCCC(=O)Nc3cc(C)on3)C2=O)cc1OC	20%	9	5%	10µM*	-26%	i
FC(F)(F)c1cccc(Cn2ccc3ccccc32)c1	x	x	x	x	-9%	x
Cc1ccccc1CN1CC(Oc2cccc(C(=O)NCC3CC3)c2)C1	x	x	x	x	11%	x
CC(C)c1ccc(/C=C/C(=O)NC(=S)NN2CCOCC2)cc1	-5%	-3	-19%	0%	u	i
S=C(NCCc1ccc(Cl)cc1)NC1CCCCC1	-1%	-5	-35%	u	40µM*	-36%
CCC(=O)N1CCN(c2nc3c(s2)CC(C(=O)Nc2ccc(OC)c(F)c2)CC3)CC1 (stereo not given)	x	x	x	x	25µM*	x
COc1ccc(OCC2(C)COc3ccc(C(=O)Nc4ccccc4)cc3N2)cc1 (stereo not given)	x	x	x	x	-15%[176 µM]	x
Cc1ccc(C(c2sc3ncnn3c2O)N2CC(C)CC(C)C2)cc1 (stereo not given)	14%	12	-4%	-1%	11%	i
COc1ccc(-n2c(-c3ccc(Cl)cc3)c[n+]3c2CCc2ccccc2-3)cc1	7%	-6	29%	32µM*	-6%	-19%
CN(C)C(=O)c1ccc(-c2nccc(Nc3ccc(F)cc3)n2)cc1	x	x	x	0%	u	x
CO[C@H]1C(=O)N(C(C)C)[C@H]1C1CCN(CC2CCCCC2)CC1	x	x	x	x	13%	x
COCCCN1C(=O)C(=O)/C(=C(/O)c2ccc(OC)cc2)C1c1cccc(OC)c1 (stereo not given)	11%	27	2%	0%	-13%	-6%[57.5 µM]
O=S(=O)(NCc1cc(-c2ccc(Cl)cc2)no1)c1ccc(Cl)cc1	-1%	3	4%	1%	0%	-38%

Compound activity (PubChem BioAssay)
